Values joined by “and” are separate entries in the source; they are usually repeats but may differ in a detail not shown here. Equal entries are not always repeated. Results filed as inconclusive are left out. Active and inactive are the calls of the source. The call rests on the fitted dose curve; in most records, active means well fitted inhibition curve with a large enough effect; inconclusive means small, poorly fitted or top-dose-only effect; inactive means no such curve, though single readings can be large or run the other way.

Drawing on PubChem BioAssay AID1347414 (National Center for Advancing Translational Sciences (NCATS), 2020), this text covers Potency for 20 compounds.
Potency means the concentration at half of the fitted maximal effect.

The nature of the assay: qHTS to identify inhibitors of the type 1 interferon - major histocompatibility complex class I in skeletal muscle: Secondary screen by immunofluorescence. Further: nearly all actives have a fitted effect of over 70% in size. Particulars: C25cl48 myoblasts, IFN-b induced HLA-ABC immunofluorescence, 24 h; series mostly up to 49.8 µM. An excerpt: Assay Submitter (PI): Travis B. Kinder Ph.D. & James Inglese Ph.D. Assay Development and Screening Technology Laboratory (ADST) National Center for Advancing Translational Sciences (NCATS), Rockville, MD National Institute of Health (NIH), Bethesda, Maryland Idiopathic inflammatory myopathies, collectively referred to as myositis, are a group of rare autoimmune diseases characterized by skeletal muscle inflammation, weakness, and usually accompanied by systemic pathologies of the skin, lungs, or vasculature. Current immunosuppressive therapies and glucocorticoids are often not curative and are accompanied by harsh side effects, especially in children with juvenile myositis. We initiated a drug repurposing and development program to identify more targeted, less toxic therapeutics to treat myositis. Although its cause is not known, muscle from a subset of patients have an abundance of the inflammatory type 1 interferon (IFN) and a down-stream product major histocompatibility complex class I (MHC class I), which are both thought to contribute to damage and weakness. We conducted quantitative high throughput screening (qHTS) on 6,576 compounds (4,679 unique) through a series of cell-based assays to identify those that inhibit the IFN-stimulated expression of MHC class I in muscle precursor cells (myoblasts). The compound identification and evaluation strategy utilized a primary screen with reporter-tagged MHC class I in genome-engineered myoblasts, ATP content counter screen for viability, HLA-ABC immunofluorescence secondary screen, and HLA-B RT-qPCR tertiary screen. To verify activity of compounds identified by qHTS in HLA-B HiBit reporter cells, compounds were assayed by high throughput HLA-ABC immunofluorescence. Briefly, 216 compounds identified from primary and counter screening as inhibitory with minimal cytotoxicity were dispensed into black/clear bottom […] using acoustic dispensing in an 11-point, 1:3 titration with a high final concentration of 50 uM. Normal immortalized human myoblasts C25cl48 were added to the plates with 4.0 ng/ml human IFN-beta for 24 hours, fixed, stained by immunofluorescence for HLA-ABC protein, nuclei, and cell body, and analyzed by laser scanning cytometry as described by Auld et al., 2006. References: Auld DS, Johnson RL, Zhang Y, Veith H, Jadhav A, Yasgar A, Simeonov A, Zheng W, Martinez ED, Westwick JK, Austin CP, Inglese J. 2006. Fluorescent protein-based cellular assays analyzed by laser-scanning microplate cytometry in 1536-well plate format. Methods Enzymol 414:566-89. doi:10.1016/S0076-6879(06)14029-X
PROTOCOL TABLE (as described by Inglese et al., 2007) SEQUENCE No. (e.g., 1, 2, 3, etc.); […] (e.g., Cells, Incubation, Reagent, etc.); VALUE; DESCRIPTION 0; Compounds; 25 nl; Follow-up compounds dispensed at 25 nl/well with Labcyte Echo 655 acoustic dispenser in triplicate Aurora ChemLib 1536K black/clear bottom, low base, TC 1536-well plates (00019324). Also dispensed 25 nl/well DMSO control, ruxolitinib IFN-b inhibitor control titration, and digitonin cytotoxic control 1a; Cells; 5 uL; Multidrop Combi (Thermo Scientific) to seed 125 cells/well into eight plates in 5 ul/well of iHSKM growth medium (GM) without dexamethasone into columns 1+2. Add metal lids with gas-exchange holes 1b; Cells; 5 uL; Multidrop Combi (Thermo Scientific) to seed 125 cells/well into eight plates in 5 ul/well of iHSKM GM without dexamethasone + 4 ng/ml IFN-b into columns 3 - 48. […]
(Quantitative high-throughput screening tests each substance at several concentrations.)
Take `CC1=C(O)C(=O)C=C2C1=CC=C1[C@@]2(C)CC[C@@]2(C)[C@@H]3C[C@](C)(C(=O)O)CC[C@]3(C)CC[C@]12C`: the Potency was 1150 nM (active).

Regarding `C/C(=C\c1csc(C)n1)[C@@H]1C[C@@H]2O[C@]2(C)CCC[C@H](C)[C@H](O)[C@@H](C)C(=O)C(C)(C)[C@@H](O)CC(=O)O1`, the Potency result was “inactive”.

For `CC(=O)OC[C@H]1O[C@@H]([S-])[C@H](OC(C)=O)[C@@H](OC(C)=O)[C@@H]1OC(C)=O.CC[PH+](CC)CC.[Au]`, the Potency was 576 nM (active).

As for `C[C@@H]1O[C@@H](O[C@@H]2C=C3CC[C@@H]4[C@H](CC[C@]5(C)[C@@H](c6ccc(=O)oc6)CC[C@]45O)[C@@]3(C)CC2)[C@H](O)[C@H](O)[C@H]1O`, the Potency was 36.4 nM (active).

As for `C[C@@H]1O[C@@H](O[C@H]2C[C@@H](O)[C@]3(CO)[C@H]4[C@H](O)C[C@]5(C)[C@@H](C6=CC(=O)OC6)CC[C@]5(O)[C@@H]4CC[C@]3(O)C2)[C@H](O)[C@H](O)[C@H]1O`, the Potency is 64.7 nM (active).

In the case of `O=C1/C(=C\c2ccccc2)C[C@@]2(O)[C@H]3Cc4ccc(O)c5c4[C@@]2(CCN3CC2CC2)[C@H]1O5`, the Potency was 2290 nM (active).

In the case of `Cc1[nH]ncc1-c1cc2nc([C@@H]3CC4CCN3CC4)[nH]c(=O)c2s1`, the Potency is 3640 nM (active).

Turning to `CC(C)(C)c1cc(C=C(C#N)C#N)cc(C(C)(C)C)c1O`, the Potency entry was “inactive”.

In the case of `CC(C)[C@]12O[C@H]1[C@@H]1O[C@@]13[C@@]1(C)CCC4=C(COC4=O)[C@@H]1C[C@@H]1O[C@@]13C2=O`, the Potency is 162 nM (active).

`Cc1sc2c(c1C)C(c1ccc(Cl)cc1)=N[C@@H](CC(N)=O)c1nnc(C)n1-2`: the Potency is 162 nM (active).

Turning to `COC(=O)[C@@]12OC[C@]34[C@H]([C@@H](O)[C@@H]1O)[C@@]1(C)CC(=O)C(O)=C(C)[C@@H]1C[C@H]3OC(=O)[C@H](OC(=O)/C=C(\C)C(C)C)[C@@H]24`, the Potency was 36.4 nM (active).

With `CC(C)[C@]12O[C@H]1[C@@H]1O[C@]13[C@]1(O[C@H]1C[C@H]1C4=C(CC[C@@]13C)C(=O)OC4)[C@@H]2O`, the Potency is 91.4 nM (active).

For the compound `COc1cccc2c1C(=O)c1c(O)c3c(c(O)c1C2=O)C[C@@](O)(C(=O)CO)CC3OC1CC(N2CCOC(OC)C2)C(O)C(C)O1` (stereo not given in full), the Potency was 57.6 nM (active).

Take `CC1(C)CC[C@]2(NC(=O)C(C)(F)F)CC[C@]3(C)[C@H](C(=O)C=C4[C@@]5(C)C=C(C#N)C(=O)C(C)(C)[C@@H]5CC[C@]43C)[C@@H]2C1`: the Potency is 3240 nM (active).

On to `O=[N+]([O-])/C=C/c1ccc2c(c1)OCO2`, for which the Potency is 18200 nM (active).

In the case of `O=c1[nH]c2ccc(Cl)cc2c(N[C@@H]2CN3CCC2CC3)c1-c1nc2ccccc2[nH]1`, the Potency was 1620 nM (active).

Regarding `Cc1[nH]nc2ccc(-c3cncc(OC[C@@H](N)Cc4c[nH]c5ccccc45)c3)cc12`, the Potency was 230 nM (active).

`C/C1=C/C[C@@H](/C(C)=C/c2csc(C)n2)OC(=O)C[C@H](O)C(C)(C)C(=O)[C@H](C)[C@@H](O)[C@@H](C)CCC1`: the Potency result is “inactive”.

Consider `COC(=O)[C@]12CCC(C)(C)C[C@H]1[C@H]1C(=O)C=C3[C@@]4(C)C=C(C#N)C(=O)C(C)(C)[C@@H]4CC[C@@]3(C)[C@]1(C)CC2`, for which the Potency was 3640 nM (active).

With `CC[C@@]1(O)C(=O)OCc2c1cc1n(c2=O)Cc2cc3ccccc3nc2-1`, the Potency is 1.62 µM (active) and 2.05 µM (active).
